Experimental data from the supplement of paper PMC12067093, “Discovery and optimisation of a covalent ligand for TRIM25 and its application to targeted protein ubiquitination” (Chemical Science, 2025).
The full data set covers some 21,000 targets. This sample favours those with the largest changes.

Compound: CC1Cc2ccccc2N1C(=O)C1CCCN(C1)C(=O)CCl (mixture of isomers) [TRIM25 ligand 11 (diastereomer mixture)]
Assay: probe-labelled cysteine peptide fold change vs DMSO (competition) (log2 fold change); higher = less target engagement (more negative = stronger competition)
Settings: THP-1, incubation time: 4 h
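Also: competitive chemoproteomic profiling in live THP-1 cells with an iodoacetamide desthiobiotin (IA-DTB) probe, comparing probe-labelled peptide intensities in compound-treated cells against DMSO-treated controls.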

Sequence of UniProt A6NFI3 (A6NFI3 whole entry, looked up): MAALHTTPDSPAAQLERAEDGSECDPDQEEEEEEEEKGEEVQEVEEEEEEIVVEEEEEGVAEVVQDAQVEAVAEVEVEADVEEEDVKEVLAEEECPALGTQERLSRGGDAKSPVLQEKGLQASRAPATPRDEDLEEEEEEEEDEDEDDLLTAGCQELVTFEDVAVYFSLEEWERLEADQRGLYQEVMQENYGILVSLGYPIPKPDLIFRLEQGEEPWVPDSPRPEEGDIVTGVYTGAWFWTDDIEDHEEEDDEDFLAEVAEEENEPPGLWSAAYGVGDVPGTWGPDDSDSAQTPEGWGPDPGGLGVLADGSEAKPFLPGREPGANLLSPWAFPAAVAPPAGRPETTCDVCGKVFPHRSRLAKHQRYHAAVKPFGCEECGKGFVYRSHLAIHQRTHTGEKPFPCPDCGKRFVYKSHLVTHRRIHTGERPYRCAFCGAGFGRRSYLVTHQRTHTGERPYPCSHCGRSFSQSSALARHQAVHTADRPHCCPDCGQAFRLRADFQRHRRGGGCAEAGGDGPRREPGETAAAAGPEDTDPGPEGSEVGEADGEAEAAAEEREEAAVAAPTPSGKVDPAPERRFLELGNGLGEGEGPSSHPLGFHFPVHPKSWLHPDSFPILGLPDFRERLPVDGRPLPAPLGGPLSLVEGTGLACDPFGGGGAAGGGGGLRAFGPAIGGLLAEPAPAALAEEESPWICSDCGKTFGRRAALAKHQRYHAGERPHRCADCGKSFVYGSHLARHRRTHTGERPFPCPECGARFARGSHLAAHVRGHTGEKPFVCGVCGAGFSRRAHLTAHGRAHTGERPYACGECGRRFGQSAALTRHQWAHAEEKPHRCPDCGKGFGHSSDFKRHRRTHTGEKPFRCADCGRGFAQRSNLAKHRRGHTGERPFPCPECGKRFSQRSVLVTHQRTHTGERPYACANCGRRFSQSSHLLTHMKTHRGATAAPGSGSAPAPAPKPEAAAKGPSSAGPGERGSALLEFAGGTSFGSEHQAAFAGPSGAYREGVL
Sequence of UniProt Q04917 (Q04917 whole entry, looked up): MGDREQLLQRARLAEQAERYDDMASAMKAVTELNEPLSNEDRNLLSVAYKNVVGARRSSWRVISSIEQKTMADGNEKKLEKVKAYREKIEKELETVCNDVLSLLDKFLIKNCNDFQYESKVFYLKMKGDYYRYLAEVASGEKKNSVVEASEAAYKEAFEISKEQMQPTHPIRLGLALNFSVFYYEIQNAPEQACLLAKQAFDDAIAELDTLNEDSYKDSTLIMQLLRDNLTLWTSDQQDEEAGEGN
Sequence of UniProt Q8N1G0 (Q8N1G0 whole entry, looked up): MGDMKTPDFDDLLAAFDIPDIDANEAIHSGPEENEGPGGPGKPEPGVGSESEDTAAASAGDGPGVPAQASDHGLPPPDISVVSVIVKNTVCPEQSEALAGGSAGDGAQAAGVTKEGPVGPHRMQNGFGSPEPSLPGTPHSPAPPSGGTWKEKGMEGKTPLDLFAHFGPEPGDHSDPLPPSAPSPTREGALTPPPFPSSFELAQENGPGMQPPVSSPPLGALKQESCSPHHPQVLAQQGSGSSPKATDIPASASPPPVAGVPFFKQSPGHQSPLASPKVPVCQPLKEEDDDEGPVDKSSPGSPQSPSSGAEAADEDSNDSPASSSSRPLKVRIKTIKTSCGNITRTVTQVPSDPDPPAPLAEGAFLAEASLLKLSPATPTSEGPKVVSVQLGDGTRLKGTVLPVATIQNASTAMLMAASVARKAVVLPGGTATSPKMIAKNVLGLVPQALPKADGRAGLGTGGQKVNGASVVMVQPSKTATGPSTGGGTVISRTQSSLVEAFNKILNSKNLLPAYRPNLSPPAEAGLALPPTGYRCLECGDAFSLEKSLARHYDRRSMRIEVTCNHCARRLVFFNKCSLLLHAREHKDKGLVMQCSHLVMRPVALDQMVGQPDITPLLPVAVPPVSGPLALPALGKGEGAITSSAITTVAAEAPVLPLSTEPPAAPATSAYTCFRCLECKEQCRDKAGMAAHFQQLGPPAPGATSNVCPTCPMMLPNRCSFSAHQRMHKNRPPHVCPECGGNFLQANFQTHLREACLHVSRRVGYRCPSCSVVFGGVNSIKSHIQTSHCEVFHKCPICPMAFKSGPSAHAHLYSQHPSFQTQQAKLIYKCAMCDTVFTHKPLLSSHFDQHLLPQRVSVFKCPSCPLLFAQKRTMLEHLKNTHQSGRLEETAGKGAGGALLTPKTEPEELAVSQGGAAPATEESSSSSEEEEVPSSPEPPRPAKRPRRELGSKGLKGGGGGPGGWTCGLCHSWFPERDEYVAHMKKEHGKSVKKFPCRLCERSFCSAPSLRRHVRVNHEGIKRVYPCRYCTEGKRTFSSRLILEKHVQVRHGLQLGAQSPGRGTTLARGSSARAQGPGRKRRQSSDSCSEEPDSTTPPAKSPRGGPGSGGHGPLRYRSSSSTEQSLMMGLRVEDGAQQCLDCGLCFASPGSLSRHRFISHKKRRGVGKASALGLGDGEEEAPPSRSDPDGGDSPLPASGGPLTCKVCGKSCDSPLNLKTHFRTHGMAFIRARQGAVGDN
Sequence of UniProt Q5T4F4 (Q5T4F4 whole entry): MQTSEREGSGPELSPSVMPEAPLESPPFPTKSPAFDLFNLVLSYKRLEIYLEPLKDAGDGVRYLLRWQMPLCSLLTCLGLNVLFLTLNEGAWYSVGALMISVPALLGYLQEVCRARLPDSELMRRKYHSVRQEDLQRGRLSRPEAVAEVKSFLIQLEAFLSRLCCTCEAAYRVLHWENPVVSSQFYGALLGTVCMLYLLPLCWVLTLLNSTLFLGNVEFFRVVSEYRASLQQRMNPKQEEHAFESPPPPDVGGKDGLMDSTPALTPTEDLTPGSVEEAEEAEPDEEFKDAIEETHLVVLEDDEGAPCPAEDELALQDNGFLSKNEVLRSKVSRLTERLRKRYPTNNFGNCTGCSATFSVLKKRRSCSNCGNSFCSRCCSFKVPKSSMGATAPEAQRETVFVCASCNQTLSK
Sequence of UniProt P07947 (P07947 whole entry, looked up): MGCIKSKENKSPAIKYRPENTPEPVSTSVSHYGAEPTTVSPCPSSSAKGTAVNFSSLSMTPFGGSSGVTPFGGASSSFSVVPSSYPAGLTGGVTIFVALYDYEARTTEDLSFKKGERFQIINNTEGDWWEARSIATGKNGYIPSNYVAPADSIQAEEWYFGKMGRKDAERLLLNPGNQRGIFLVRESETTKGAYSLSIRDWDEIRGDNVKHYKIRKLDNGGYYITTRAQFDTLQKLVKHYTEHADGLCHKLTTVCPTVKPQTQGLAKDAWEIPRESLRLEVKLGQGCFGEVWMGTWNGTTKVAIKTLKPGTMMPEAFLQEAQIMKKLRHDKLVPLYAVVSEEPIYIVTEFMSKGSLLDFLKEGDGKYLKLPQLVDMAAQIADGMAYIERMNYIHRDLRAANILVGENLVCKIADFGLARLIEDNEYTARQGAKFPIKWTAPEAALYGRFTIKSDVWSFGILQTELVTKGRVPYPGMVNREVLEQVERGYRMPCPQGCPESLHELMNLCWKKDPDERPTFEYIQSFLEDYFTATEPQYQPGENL
Sequence of UniProt Q8N1W2 (Q8N1W2 whole entry): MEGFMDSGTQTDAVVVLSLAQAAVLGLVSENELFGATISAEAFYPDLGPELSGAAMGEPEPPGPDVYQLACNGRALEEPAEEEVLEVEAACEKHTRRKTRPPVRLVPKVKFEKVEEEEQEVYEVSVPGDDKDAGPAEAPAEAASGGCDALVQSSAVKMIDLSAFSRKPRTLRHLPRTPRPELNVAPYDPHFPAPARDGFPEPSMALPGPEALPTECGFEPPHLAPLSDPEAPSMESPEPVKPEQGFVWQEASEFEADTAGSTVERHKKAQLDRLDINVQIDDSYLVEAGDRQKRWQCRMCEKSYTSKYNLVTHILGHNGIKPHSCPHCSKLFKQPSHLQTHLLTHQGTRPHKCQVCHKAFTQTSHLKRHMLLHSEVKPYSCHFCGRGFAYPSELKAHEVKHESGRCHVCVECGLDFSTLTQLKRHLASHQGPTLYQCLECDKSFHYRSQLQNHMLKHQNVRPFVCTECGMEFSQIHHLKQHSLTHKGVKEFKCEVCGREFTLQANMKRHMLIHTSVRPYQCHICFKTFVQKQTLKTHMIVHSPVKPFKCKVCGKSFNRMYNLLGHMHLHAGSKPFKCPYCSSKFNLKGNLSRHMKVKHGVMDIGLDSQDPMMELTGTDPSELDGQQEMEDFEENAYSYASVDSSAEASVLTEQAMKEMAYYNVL

Row | Target | probe-labelled cysteine peptide fold change (10 µM) | probe-labelled cysteine peptide fold change (50 µM)
1 | YWHAH_Q04917_97_ELETVCNDVLSLLDK (UniProt Q04917) | -0.1 | -0.178
2 | ZFYVE27_Q5T4F4_353_RYPTNNFGNCTGCSATFSVLK (UniProt Q5T4F4) | -0.247 | -0.0647
3 | XRN2_Q9H0D6_296_GKHDELADSLPCAEGEFIFLR (UniProt Q9H0D6) | 0.0997 | -0.0177
4 | ZNF687_Q8N1G0_576_CSLLLHAR (UniProt Q8N1G0) | 0.101 | 0.0491
5 | ZNF316_A6NFI3_861_CADCGR (UniProt A6NFI3) | 0.139 | 0.163
6 | ZNF710_Q8N1W2_91_ALEEPAEEEVLEVEAACEK (UniProt Q8N1W2) | 0.158 | -0.171
7 | YES1_P07947_255_LTTVCPTVKPQTQGLAK (UniProt P07947) | -0.0129 | -0.34
8 | XRN2_Q9H0D6_296_HDELADSLPCAEGEFIFLR (UniProt Q9H0D6) | 0.409 | -0.0107
9 | XRN2_Q9H0D6_736_FSLDEEAILPDQIVCSPVPMLR (UniProt Q9H0D6) | 0.234 | 0.0197
